Reference: PubChem BioAssay (EPA / NIEHS)
Values joined by “and” are separate entries in the source; they are usually repeats but may differ in a detail not shown here. Identical values can stand only once. Results filed as inconclusive are left out. Active and inactive are the calls of the source. The calls were made as follows, unless noted: active = hit-call score of the fitted dose curve at least 0.9, where 1 is the maximum; inactive = score below 0.9.

Assays:
[1] = read-out: Monocyte Chemoattractant Protein-1 (MCP1), CCL2 (gene 6347); experiment: BSK_SAg_MCP1: BioMAP Diversity Plus: SAg Assay for Monocyte Chemoattractant Protein-1 (MCP1) Biomarker Activity (AID 2283090); settings: primary human HUVEC with PBMC; actives raise or lower the signal
In short: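 MCP-1 levels in the endothelial–PBMC SAg co-culture were quantified by ELISA at 24 h post-dosing; both increases and decreases versus DMSO scored. Cytotoxicity monitored by SRB total protein in parallel cultures.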

[2] = read-out: E-selectin (Homo sapiens) (UniProt P16581); experiment: BSK_SAg_Eselectin: BioMAP Diversity Plus: SAg Assay for Eselectin Biomarker Activity (AID 2283091); settings: primary human HUVEC with PBMC; actives raise or lower the signal
In short: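 Primary human endothelial cells and peripheral blood mononuclear cells were co-cultured and exposed to chemical for 24 hours. E-selectin levels were then quantified by ELISA, with bidirectional curve fitting normalised to DMSO controls.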

[3] = read-out: Monokine induced gamma interferon (MIG), CXCL9 (gene 4283); experiment: BSK_SAg_MIG: BioMAP Diversity Plus: SAg Assay for Monokine induced gamma interferon (MIG) Biomarker Activity (AID 2283092); settings: primary human HUVEC with PBMC; actives raise or lower the signal
In short: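 Measures CXCL9 protein by ELISA in a human vascular primary-cell co-culture (umbilical vein endothelium with PBMC) 24 h after chemical addition. Activity is scored up or down from the DMSO control.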

[4] = BSK_SAg_PBMCCytotoxicity: PBMC Cytotoxicity Assessment in the BioMAP Diversity Plus: SAg Assay (AID 2283093); settings: primary human HUVEC with PBMC;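 also: PBMC viability measured as Alamar Blue reduction fluorescence at 546/580 nm; fitted both ways against DMSO so a hit may be loss or gain of signal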;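 as to AC50: PBMC superantigen activated with SEB plus TSST-1 one hour after compound addition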
In short: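 Human umbilical vein endothelial cells co-cultured with PBMC; PBMC (75,000/well) pre-treated with compound 1 h, then activated with SEB and TSST-1 (20 ng/mL final each) for 90 h. Alamar Blue added 6 h, fluorescence 546/580 nm; bidirectional fit versus DMSO.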

[5] = read-out: Interleukin-8 (IL8), CXCL8 (gene 3576); experiment: BSK_SAg_IL8: BioMAP Diversity Plus: SAg Assay for Interleukin-8 (IL8) Biomarker Activity (AID 2283094); settings: primary human HUVEC with PBMC; actives raise or lower the signal
In short: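 Human umbilical vein endothelial cells co-cultured with PBMC, stimulated with superantigen; IL-8 measured by ELISA 24 h after chemical dosing. Bidirectional fitting versus DMSO; SRB staining in parallel cultures tracks cytotoxicity.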

[6] = BSK_SAg_SRB: Viability Assessment in the BioMAP Diversity Plus: SAg Assay (AID 2283096); settings: primary human HUVEC with PBMC;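 also: cells read one day after compound addition; hits may be either gain or loss of signal compared with DMSO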
In short: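 Endothelial/PBMC primary human co-culture; compound 24 h; fix 10% TCA, stain 0.1% SRB, A560; protein content as cytotoxicity proxy; bidirectional curve fit, DMSO = baseline.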

[7] = BSK_SAg_Proliferation: Cell Proliferation Assessment in the BioMAP Diversity Plus: SAg Assay (AID 2283095); settings: primary human HUVEC with PBMC
In short: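 Human umbilical vein endothelial cells co-cultured with PBMC; sulforhodamine B total-protein staining (0.1% SRB after 10% TCA fixation, absorbance 560 nm) at 96 h in sub-confluent culture. Fitted bidirectionally against DMSO.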

[8] = biological target: human CYP2D6, CYP2D6 (gene 1565) (UniProt P10635); experiment: NVS_ADME_hCYP2D6: NovaScreen (NVS) CYP450-related Enzyme Activity (ADME) Assay for human CYP2D6 (AID 2283107; active = hit-call score of the fitted dose curve at least 0.9, where 1 is the maximum)
In short: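 Compounds were first tested in duplicate at 10 uM against recombinant enzyme produced in insect cells, with substrate turnover measured by fluorescence after 1 hour. Decreased signal, referenced to acetonitrile vehicle, was taken as reduced enzyme activity. Active chemicals went on to concentration-response testing.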

[9] = biological target: Cytochrome P450 2C19 (Homo sapiens) (UniProt P33261); experiment: NVS_ADME_hCYP2C19: NovaScreen (NVS) CYP450-related Enzyme Activity (ADME) Assay for human CYP2C19 (AID 2283113; active = hit-call score of the fitted dose curve at least 0.9, where 1 is the maximum;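 also: potency for inhibition seen as loss of fluorescent signal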)
In short: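 Chemicals first screened in duplicate at 10 uM against recombinant human enzyme produced in insect cells; confirmed actives then run as concentration series. Fluorogenic substrate turnover read by fluorescence after 1 h, normalised to acetonitrile.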

Sequence of E-selectin (Homo sapiens) (P16581 whole entry, looked up): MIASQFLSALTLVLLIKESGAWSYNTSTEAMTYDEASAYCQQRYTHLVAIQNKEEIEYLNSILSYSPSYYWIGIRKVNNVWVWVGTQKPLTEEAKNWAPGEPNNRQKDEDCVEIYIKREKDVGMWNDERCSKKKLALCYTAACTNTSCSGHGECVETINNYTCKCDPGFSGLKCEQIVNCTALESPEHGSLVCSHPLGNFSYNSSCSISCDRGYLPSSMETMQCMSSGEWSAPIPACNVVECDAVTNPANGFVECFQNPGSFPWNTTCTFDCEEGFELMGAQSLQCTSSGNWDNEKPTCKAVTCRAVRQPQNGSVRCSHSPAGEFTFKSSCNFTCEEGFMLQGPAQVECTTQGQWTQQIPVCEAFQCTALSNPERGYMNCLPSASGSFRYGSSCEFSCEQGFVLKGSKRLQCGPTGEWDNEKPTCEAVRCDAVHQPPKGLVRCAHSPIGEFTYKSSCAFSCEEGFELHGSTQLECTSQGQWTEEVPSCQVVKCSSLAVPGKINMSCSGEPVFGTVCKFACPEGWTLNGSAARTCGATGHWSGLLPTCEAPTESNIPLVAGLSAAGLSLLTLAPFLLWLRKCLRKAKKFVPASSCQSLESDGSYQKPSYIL
Sequence of human CYP2D6, CYP2D6 (gene 1565) (P10635 whole entry, looked up): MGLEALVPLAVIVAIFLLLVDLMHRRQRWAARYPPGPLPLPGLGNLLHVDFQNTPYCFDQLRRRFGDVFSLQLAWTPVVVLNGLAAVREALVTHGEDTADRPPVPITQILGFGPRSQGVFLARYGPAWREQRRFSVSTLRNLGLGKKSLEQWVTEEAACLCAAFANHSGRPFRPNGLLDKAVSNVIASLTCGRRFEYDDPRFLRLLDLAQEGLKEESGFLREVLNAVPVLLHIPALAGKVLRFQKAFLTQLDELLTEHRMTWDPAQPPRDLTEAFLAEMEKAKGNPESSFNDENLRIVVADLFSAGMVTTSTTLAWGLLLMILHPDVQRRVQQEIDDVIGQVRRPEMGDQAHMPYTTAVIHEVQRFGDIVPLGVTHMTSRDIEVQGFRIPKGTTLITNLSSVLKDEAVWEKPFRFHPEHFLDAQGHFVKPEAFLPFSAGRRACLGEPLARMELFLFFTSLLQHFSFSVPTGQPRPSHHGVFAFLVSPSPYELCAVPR

O=C(O)C(F)(F)C(F)(F)C(F)(F)C(F)(F)C(F)(F)C(F)(F)C(F)(F)C(F)F
outcome [1]: inactive
outcome [2]: inactive
outcome [3]: inactive
outcome [4]: inactive
outcome [5]: inactive
outcome [6]: inactive

CC(=O)c1ccc(C)cc1
outcome [1]: inactive
outcome [2]: inactive
outcome [3]: inactive
outcome [4]: inactive
outcome [5]: inactive
outcome [6]: inactive

CC(C)Cc1ccc(C(C)C(=O)O)cc1 (stereo not given)
outcome [1]: inactive
outcome [2]: inactive
outcome [3]: inactive
outcome [4]: inactive
outcome [5]: inactive
outcome [7]: inactive
outcome [6]: inactive
outcome [8]: inactive

CCOC(=O)C=Cc1ccccc1
outcome [1]: inactive
outcome [2]: inactive
outcome [3]: inactive
outcome [4]: inactive
outcome [5]: inactive
outcome [6]: inactive

C=CC(=O)OCC(CO)(COC(=O)C=C)COC(=O)C=C
AC50 [1]: 686 nM (active)
AC50 [2]: 0.333 µM (active)
AC50 [3]: 601 nM (active)
AC50 [4]: 0.0476 µM (active)
AC50 [5]: 219 nM (active)
AC50 [7]: 30.5 nM (active)
AC50 [6]: 2.13 µM (active)
AC50 [9]: 1.76 µM (active)

CCC(=O)OCC=Cc1ccccc1
outcome [1]: inactive
outcome [2]: inactive
outcome [3]: inactive
outcome [4]: inactive
outcome [5]: inactive
outcome [6]: inactive

CC(=O)CCC=C(C)CCC=C(C)C
outcome [1]: inactive
outcome [2]: inactive
outcome [3]: inactive
outcome [4]: inactive
outcome [5]: inactive
outcome [6]: inactive

CC(=O)OCC=C(C)CCC=C(C)CCC=C(C)C
outcome [1]: inactive
outcome [2]: inactive
outcome [3]: inactive
outcome [4]: inactive
outcome [5]: inactive
outcome [6]: inactive

O=C1OC2(c3ccc(O)cc3Oc3cc(O)ccc32)c2ccccc21
outcome [1]: inactive
outcome [2]: inactive
outcome [3]: inactive
outcome [4]: inactive
outcome [5]: inactive
outcome [6]: inactive

CCCCOCCOCCO
outcome [1]: inactive
outcome [2]: inactive
outcome [3]: inactive
outcome [4]: inactive
outcome [5]: inactive
outcome [6]: inactive

C=C(F)C(=O)OC(C(F)(F)F)C(F)(F)F
outcome [1]: inactive
outcome [2]: inactive
outcome [3]: inactive
outcome [4]: inactive
outcome [5]: inactive
outcome [6]: inactive

CC(C)(CO)CO
outcome [1]: inactive
outcome [2]: inactive
outcome [3]: inactive
outcome [4]: inactive
outcome [5]: inactive
outcome [6]: inactive

CC1=CC(C)C(C=O)C(C)C1 (stereo not given) (tested in a mixture with another compound)
outcome [1]: inactive
outcome [2]: inactive
outcome [3]: inactive
outcome [4]: inactive
outcome [5]: inactive
outcome [6]: inactive

CC(C)(C)c1cccc(O)c1
outcome [1]: inactive
outcome [2]: inactive
outcome [3]: inactive
outcome [4]: inactive
outcome [5]: inactive
outcome [6]: inactive

CC=CC(=O)C1=C(C)C=CCC1(C)C
outcome [1]: inactive
outcome [2]: inactive
outcome [3]: inactive
outcome [4]: inactive
AC50 [5]: 16 nM (active)
outcome [6]: inactive

NC(=O)c1c(Cl)cccc1Cl
outcome [1]: inactive
outcome [2]: inactive
outcome [3]: inactive
outcome [4]: inactive
outcome [5]: inactive
outcome [6]: inactive

C=C1CC/C=C(\C)CC[C@@H]2[C@@H]1CC2(C)C
AC50 [1]: 34400 nM (active)
AC50 [2]: 20 µM (active)
outcome [3]: inactive
AC50 [4]: 20 µM (active)
AC50 [5]: 32300 nM (active)
AC50 [6]: 33.1 µM (active)

CCCCCCCCCCCCS
outcome [1]: inactive
outcome [2]: inactive
outcome [3]: inactive
outcome [4]: inactive
outcome [5]: inactive
AC50 [6]: 36.1 µM (active)

CCCCCCCCCC(=O)OCC
outcome [1]: inactive
AC50 [2]: 20 µM (active)
outcome [3]: inactive
AC50 [4]: 34.1 µM (active)
outcome [5]: inactive
outcome [6]: inactive

OCC(F)(OC(F)(F)C(F)(OC(F)(F)C(F)(F)C(F)(F)F)C(F)(F)F)C(F)(F)F (stereo not given)
AC50 [1]: 2.27 µM (active) and 1.92 µM (active)
AC50 [2]: 2.96 µM (active) and 3.23 µM (active)
outcome [3]: inactive
AC50 [4]: 2.03 µM (active) and 1.97 µM (active)
AC50 [5]: 2.22 µM (active) and 2.66 µM (active)
AC50 [6]: 5.05 µM (active) and 3.37 µM (active)

CC(C)CCCC(C)(C)O
outcome [1]: inactive
outcome [2]: inactive
outcome [3]: inactive
outcome [4]: inactive
outcome [5]: inactive
outcome [6]: inactive

CCCCCCCC1CCCC1=O (stereo not given)
outcome [1]: inactive
outcome [2]: inactive
outcome [3]: inactive
outcome [4]: inactive
outcome [5]: inactive
outcome [7]: inactive
outcome [6]: inactive

CCn1cc(C(=O)O)c(=O)c2ccc(C)nc21
outcome [1]: inactive
outcome [2]: inactive
outcome [3]: inactive
outcome [4]: inactive
outcome [5]: inactive
outcome [7]: inactive
outcome [6]: inactive

O=S(=O)(O)C(F)(F)C(F)(F)OC(F)(F)C(F)(F)F
outcome [1]: inactive
outcome [2]: inactive
outcome [3]: inactive
outcome [4]: inactive
outcome [5]: inactive
outcome [6]: inactive
